The record followed here is PubChem BioAssay (NCI).

The panel holds about 83,000 compounds, 20% with a hit somewhere; the sample as a whole holds those more often.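 96-well plates, one dose, 48 hours. Percent growth reported; active if below 10.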 Values without a mark were called inactive. Calls of active or inactive are those of the source.

Test systems include SR leukemia; RPMI-8226 leukemia; OVCAR-8 ovarian; OVCAR-5 ovarian; OVCAR-4 ovarian; SK-OV-3 ovarian; IGROV1 ovarian; OVCAR-3 ovarian; HS 578T breast; NCI/ADR-RES ovarian; T-47D breast; BT-549 breast; MDA-MB-435 melanoma; SW-620 colon; MCF7 breast; HCT-116 colon; HCC-2998 colon; KM12 colon; MDA-MB-468 breast.
Common to all, as to assay: NCI-60 one-dose screen, 48 h (100 = growth as untreated, 0 = no growth, -100 = all killed)
Holding throughout (details): 10 µM

Consider `COc1ccc(/C(CSc2nnc(-c3c[nH]c4ccccc34)n2-c2ccccc2)=N/O)cc1`, for which the growth in the assay with SR leukemia is 10.9%; in the assay on RPMI-8226 leukemia, 9.81% (active); in the assay with OVCAR-8 ovarian it was 29.7%; in the assay on OVCAR-5 ovarian it was 55%; in the assay with OVCAR-4 ovarian, 16.8%; in the assay on SK-OV-3 ovarian, 52.1%. Moreover, the growth with IGROV1 ovarian is 43.1%; in the assay with OVCAR-3 ovarian it was 30.5%; with HS 578T breast it was 38.8%; with NCI/ADR-RES ovarian, 38.2%; in the assay on T-47D breast it was 10.4%; in the assay on BT-549 breast, 16.5%. Further, the growth with MDA-MB-435 melanoma is -5.25% (active); in the assay with SW-620 colon, 39.4%; with MCF7 breast it was 14.5%; in the assay with HCT-116 colon, 28.1%; in the assay with HCC-2998 colon, 42.4%; with KM12 colon it was 21.2%.

For the molecule `Cc1ccc2nc3c(nc2c1)c1cc(I)ccc1n3CCN(C)C`, the growth in the assay with SR leukemia was 10.8%; in the assay with RPMI-8226 leukemia, 22%; in the assay on OVCAR-8 ovarian it was 23.6%; in the assay on OVCAR-5 ovarian, 31.9%; in the assay on OVCAR-4 ovarian it was 27.2%; in the assay on SK-OV-3 ovarian, 39%. Further, the growth is 13.9% with IGROV1 ovarian; 40.8% with OVCAR-3 ovarian; 23.9% with HS 578T breast; 12.5% in the assay with NCI/ADR-RES ovarian; 44.8% in the assay on T-47D breast; 60.2% in the assay on BT-549 breast. Also, the growth in the assay with MDA-MB-435 melanoma is 13.7%; in the assay on SW-620 colon, 15.9%; in the assay with MCF7 breast, -4.43% (active); in the assay on HCT-116 colon, 9.81% (active); in the assay with HCC-2998 colon it was -15.6% (active); in the assay with KM12 colon, 21.1%.

Regarding `O=C(CNc1nc(-c2ccccc2)cs1)Nc1ccc(Cl)cc1`, the growth in the assay with SR leukemia was -18.7% (active); in the assay on RPMI-8226 leukemia, 2.96% (active); in the assay on OVCAR-8 ovarian, -28.8% (active); with OVCAR-5 ovarian it was -95.4% (active); with OVCAR-4 ovarian it was -33.8% (active); in the assay on SK-OV-3 ovarian, -82.9% (active). In addition, the growth was -78.6% (active) with IGROV1 ovarian; -36.6% (active) in the assay on OVCAR-3 ovarian; -3.04% (active) with HS 578T breast; -30.3% (active) with NCI/ADR-RES ovarian; -34.6% (active) in the assay with T-47D breast; -54.5% (active) in the assay with BT-549 breast. The growth in the assay with MDA-MB-435 melanoma was -58.5% (active); in the assay on SW-620 colon, -68.5% (active); in the assay with MCF7 breast, -85.5% (active); in the assay with HCT-116 colon, -41.2% (active); in the assay with HCC-2998 colon, -94.6% (active); in the assay with KM12 colon, -83.8% (active).

On to `Cc1noc2c(Cc3ccc([N+](=O)[O-])cc3)nn(CC(=O)N/N=C/c3ccc(Br)cc3)c(=O)c12`, for which the growth with SR leukemia is 97.6%; in the assay on RPMI-8226 leukemia it was 91.2%; in the assay with OVCAR-8 ovarian, 48.9%; with OVCAR-5 ovarian it was 96.9%; with OVCAR-4 ovarian it was 17.9%; in the assay with SK-OV-3 ovarian, 86.2%. The growth in the assay with IGROV1 ovarian is 95.9%; with OVCAR-3 ovarian, 50.1%; with HS 578T breast, 41.5%; with NCI/ADR-RES ovarian it was 88.5%; in the assay on T-47D breast, 62%; in the assay with BT-549 breast, 94.3%. The growth in the assay on MDA-MB-435 melanoma is 92.3%; in the assay with SW-620 colon, 97.4%; in the assay on MCF7 breast, 68.4%; in the assay on HCT-116 colon, 64.4%; with HCC-2998 colon, 91.9%; with KM12 colon it was 84.2%. In addition, in the assay on MDA-MB-468 breast, the growth was 95.3%.

Take `OCc1[nH]nc2cc(Nc3ncc4ccc(Br)c(OC5CCC(O)CC5)c4n3)ccc12` (stereo unspecified): the growth with SR leukemia is 3.06% (active); in the assay with RPMI-8226 leukemia it was 3.2% (active); in the assay on OVCAR-8 ovarian, 8.63% (active); in the assay on OVCAR-5 ovarian, -17.9% (active); in the assay with OVCAR-4 ovarian, 4.77% (active); with SK-OV-3 ovarian it was 13.7%. Also, the growth is -12.4% (active) with IGROV1 ovarian; 2.95% (active) in the assay on OVCAR-3 ovarian; -28.5% (active) in the assay with HS 578T breast; -3.04% (active) in the assay on NCI/ADR-RES ovarian; 2.7% (active) with T-47D breast; -42.5% (active) in the assay with BT-549 breast. Further, the growth in the assay with MDA-MB-435 melanoma was -15.7% (active); in the assay on SW-620 colon, -18.6% (active); in the assay on MCF7 breast, -74.7% (active); in the assay on HCT-116 colon, 6.59% (active); in the assay on HCC-2998 colon it was -49% (active); in the assay on KM12 colon, 2.85% (active). The growth in the assay on MDA-MB-468 breast is -87.8% (active).

Take `Cc1ccc(/C(CSc2nnc(-c3c[nH]c4ccccc34)n2-c2ccccc2)=N/O)cc1`: the growth in the assay on SR leukemia was 9.79% (active); in the assay with RPMI-8226 leukemia it was -19.1% (active); in the assay with OVCAR-8 ovarian it was -27.8% (active); with OVCAR-5 ovarian it was -48.9% (active); with OVCAR-4 ovarian it was -87.2% (active); in the assay with SK-OV-3 ovarian it was 11.5%. The growth with IGROV1 ovarian is -62.4% (active); in the assay on OVCAR-3 ovarian, 14.7%; with HS 578T breast, -53.5% (active); in the assay with NCI/ADR-RES ovarian it was -68.4% (active); in the assay with T-47D breast it was -47.3% (active); with BT-549 breast it was -75.5% (active). Also, the growth was -100% (active) in the assay with MDA-MB-435 melanoma; -80.4% (active) with SW-620 colon; -55% (active) in the assay on MCF7 breast; 2.62% (active) in the assay on HCT-116 colon; -41.9% (active) in the assay on HCC-2998 colon; 50.2% in the assay with KM12 colon. For the same molecule, the growth in the assay on MDA-MB-468 breast was -88.8% (active).

Take `O=C(/C=C/Nc1ccc(F)cc1F)c1ccc2c(c1)Nc1ccccc1S2`: the growth was 31.7% in the assay with SR leukemia; 78.2% in the assay on RPMI-8226 leukemia; 64.6% in the assay with OVCAR-8 ovarian; 86.8% in the assay with OVCAR-5 ovarian; 68.2% with OVCAR-4 ovarian; 95.2% in the assay on SK-OV-3 ovarian. For the same molecule, the growth with IGROV1 ovarian was 77.9%; with OVCAR-3 ovarian, 100%; with HS 578T breast, 63%; with NCI/ADR-RES ovarian, 57.1%; with T-47D breast it was 80.1%; in the assay with BT-549 breast, 85.7%. For the same molecule, the growth in the assay with MDA-MB-435 melanoma was 9.72% (active); in the assay with SW-620 colon, 55.1%; in the assay with MCF7 breast it was 37.9%; with HCT-116 colon, 58.6%; with HCC-2998 colon it was 79.7%; in the assay on KM12 colon, 51.6%.

Take `COC1=C[C@]23CCC(=O)N2CCc2cc4c(cc2[C@@H]3[C@@H]1OC(=O)CCCC(C)C)OCO4`: the growth with SR leukemia was 18.2%; in the assay on RPMI-8226 leukemia, 22.4%; in the assay on OVCAR-8 ovarian it was 73.9%; with OVCAR-5 ovarian it was 78.4%; with OVCAR-4 ovarian, 54%; in the assay with SK-OV-3 ovarian, 53.7%. Besides, the growth was 43.3% in the assay on IGROV1 ovarian; 45% in the assay on OVCAR-3 ovarian; 71.8% with HS 578T breast; 74.9% with NCI/ADR-RES ovarian; 68.3% in the assay with T-47D breast; 85.4% in the assay with BT-549 breast. Further, the growth in the assay on MDA-MB-435 melanoma was 74.1%; in the assay on SW-620 colon, 63%; with MCF7 breast, 1.77% (active); in the assay on HCT-116 colon it was 19.2%; in the assay on HCC-2998 colon, 21.8%; with KM12 colon, 48.7%.

As for `COc1ccc(C(=O)NC(=S)N2CCN(c3ncnc4c3cnn4-c3ccccc3)CC2)cc1`, the growth in the assay on SR leukemia is 12.3%; in the assay with RPMI-8226 leukemia, 72.6%; in the assay with OVCAR-8 ovarian, 51.3%; with OVCAR-5 ovarian, 79.3%; with OVCAR-4 ovarian, 54.1%; with SK-OV-3 ovarian, 7.3% (active). In addition, the growth in the assay with IGROV1 ovarian was 66.4%; in the assay on OVCAR-3 ovarian it was 83.1%; in the assay on HS 578T breast, 51%; with NCI/ADR-RES ovarian, 61.7%; in the assay on T-47D breast it was 70.3%; with BT-549 breast it was 88.2%. Further, the growth with MDA-MB-435 melanoma is 84.8%; with SW-620 colon it was 80.5%; with MCF7 breast, 54.3%; in the assay with HCT-116 colon, 66.6%; in the assay on HCC-2998 colon it was 87%; in the assay on KM12 colon it was 84.4%. Moreover, the growth with MDA-MB-468 breast was 61.2%.
